# Records with an inconclusive call do not appear. Active and inactive are the calls of the source.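 How the source made its calls, unless noted: active means normalized viability below 100% at a tested concentration; inactive means the rest.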
# Columns and labels:
# [1] = viability loss in pontine glioma line – cell-based, SU-DIPG-XVII, MIPE5.0, CellTiter-Glo, qHTS, dose response (AID 1347060; cut-off not given, nearly all actives have AC50 up to about 26 µM;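 on AC50: cells exposed to compound for 48 hours before viability readout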); details: CellTiter-Glo ATP luminescence
# [2] = viability loss in pontine glioma line – cell-based, JHH-DIPG-1, MIPE4.0, CellTiter-Glo, qHTS, dose response (AID 1347062; cut-off not given, nearly all actives have AC50 up to about 27 µM;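 on AC50: cells exposed to compound for two days before readout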); details: JHH-DIPG-1 viability, CellTiter-Glo ATP luminescence
# [3] = viability loss in pontine glioma line – cell-based, SU-DIPG-IV, MIPE4.0, CellTiter-Glo, qHTS, dose response (AID 1347063; cut-off not given, nearly all actives have AC50 up to about 30 µM;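 further: compound exposure lasted 48 hours before the viability readout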); details: CellTiter-Glo ATP luminescence
# [4] = viability loss in pontine glioma line – cell-based, SU-DIPG-XIII, MIPE5.0, CellTiter-Glo, qHTS, dose response (AID 1347064; cut-off not given, nearly all actives have AC50 up to about 23 µM;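 on AC50: cells exposed to compound for 48 hours before the viability read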); details: CellTiter-Glo ATP luminescence
# [5] = viability loss in pontine glioma line – cell-based, SU-DIPG-XXV, MIPE5.0, CellTiter-Glo, qHTS, dose response (AID 1347065; cut-off not given, nearly all actives have AC50 up to about 26 µM;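 further: cells exposed to compound for 48 hours before ATP readout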); details: CellTiter-Glo ATP luminescence
# [6] = growth inhibition of DIPG cells – cell-based, MIPE4.0 library, CellTiter-Glo luminescence, qHTS (AID 1347066; cut-off not given, nearly all actives have AC50 up to about 30 µM;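 further: cells exposed to compound for 48 hours before readout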); details: SU-DIPG-VI viability, CellTiter-Glo ATP luminescence
# [7] = JHH-DIPG-1 glioma cell viability, MIPE5.0 library, CellTiter-Glo luminescence, qHTS (AID 1347067; cut-off not given, nearly all actives have AC50 up to about 26 µM;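 further: cells exposed to compound for 48 hours before readout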); details: JHH-DIPG-1 glioma viability, CellTiter-Glo ATP luminescence
# [8] = growth inhibition of DIPG cells – cell-based, MIPE5.0 library, qHTS (AID 1347068; cut-off not given, nearly all actives have IC50 up to about 30 µM;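 on IC50: cells exposed to compound for 48 hours before viability readout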); details: SU-DIPG-XXV viability
# [9] = viability loss with induced miR-34 in A549 – imaging, A549 dox-inducible miR-34, nuclei and caspase counts, primary screen (AID 1347080;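 active means compounds whose cell count with miR-34 switched on is under 0.7 times the count with it off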); details: A549 miR-34 inducible, Hoechst nuclei count, 48 h
# [10] = compounds altering HSF1 focus formation in cells – imaging, Selleck Cancer Library (AID 1347162; in the data active means plate-normalised HSF1 focus index below about 0.46); details: human cells, HSF1 nuclear foci imaging, at 10 µM; SSMD: measured here: HSF1 foci SSMD mean; cell count: measured here: cell number; plate-normalised HSF1 focus index: stronger effect = lower value
# [11] = MELAS cybrid and Rieske KO viability enhancers – cell-based, MELAS cybrids, Rieske KO mouse fibroblasts, CellTiter-Glo, primary screen (AID 1508586;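 active means mean z-score across replicates of 1.96 or higher in either the MELAS or the Rieske mutant cell line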;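 further: z relative to plate mean and SD of compound and empty wells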); details: low glucose
# [12] = drug combination growth inhibition, ovarian cancer – cell-based, oncology-focused library, rucaparib conditional, profiling panel (AID 1508598); details: patient-derived ovarian cancer cells, CellTiter-Glo viability, 144 h, stronger effect = lower value
# [13] = viability loss in pontine glioma line – cell-based, SU-DIPG-XIII, MIPE4.0, CellTiter-Glo, qHTS, dose response (AID 1347061; cut-off not given, nearly all actives have AC50 up to about 37 µM;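 further: cells exposed to compound for 48 hours before readout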); details: CellTiter-Glo ATP luminescence
# [14] = stronger effect = lower value, cell number ratio, induced over uninduced
# [15] = measured here: relative caspase fold change +Dox/-Dox
# [16] = measured here: total cells with miR-34 induction, stronger effect = lower value
# [17] = measured here: total cells without miR-34 induction
# [18] = MELAS cybrid survival, CellTiter-Glo 48 h, stronger effect = higher value
# [19] = Rieske KO mouse fibroblast survival, CellTiter-Glo 72 h
compound,measurement,setting,value
CNC(=O)c1cc(Oc2ccc(NC(=O)Nc3cc(C(C)(C)C)nn3-c3ccc4ncccc4c3)c(F)c2)ccn1,AC50,[1],5.9 µM (active)
same,AC50,[2],7.43 µM (active)
same,AC50,[3],8.33 µM (active)
same,AC50,[4],0.0661 µM (active)
same,AC50,[5],9.34 µM (active)
same,outcome,[6],inactive
same,AC50,[7],5.9 µM (active)
same,IC50,[8],20.9 µM (active)
same,fold change,[9]; [14],0.963 (inactive)
same,fold change,[9]; [15],0.469
same,cell count,[9]; [16],608
same,cell count,[9]; [17],632
same,SSMD,[10],0.0864
same,cell count,[10],6970
same,plate-normalised HSF1 focus index,[10],1.01 (inactive)
same,z-score,[11]; [18],3.18 (active)
same,z-score,[11]; [19],0.93
same,viability,"[12]; at 0.000305 µM, OCI-C5x cells, with rucaparib 10 µM, 100% = cells with rucaparib alone",112% (inactive)
same,viability,"[12]; at 0.000305 µM, OCI-C5x cells, without rucaparib",112% (inactive)
same,viability,"[12]; at 0.000305 µM, OCI-P5x cells, with rucaparib 20 µM, 100% = cells with rucaparib alone",103% (inactive)
same,viability,"[12]; at 0.000305 µM, OCI-P5x cells, without rucaparib",108% (inactive)
same,viability,"[12]; at 0.00122 µM, OCI-C5x cells, with rucaparib 10 µM, 100% = cells with rucaparib alone",102% (inactive)
same,viability,"[12]; at 0.00122 µM, OCI-C5x cells, without rucaparib",117% (inactive)
same,viability,"[12]; at 0.00122 µM, OCI-P5x cells, with rucaparib 20 µM, 100% = cells with rucaparib alone",110% (inactive)
same,viability,"[12]; at 0.00122 µM, OCI-P5x cells, without rucaparib",103% (inactive)
same,viability,"[12]; at 0.00488 µM, OCI-C5x cells, with rucaparib 10 µM, 100% = cells with rucaparib alone",108% (inactive)
same,viability,"[12]; at 0.00488 µM, OCI-C5x cells, without rucaparib",116% (inactive)
same,viability,"[12]; at 0.00488 µM, OCI-P5x cells, with rucaparib 20 µM, 100% = cells with rucaparib alone",116% (inactive)
same,viability,"[12]; at 0.00488 µM, OCI-P5x cells, without rucaparib",102% (inactive)
same,viability,"[12]; at 0.0195 µM, OCI-C5x cells, with rucaparib 10 µM, 100% = cells with rucaparib alone",107% (inactive)
same,viability,"[12]; at 0.0195 µM, OCI-C5x cells, without rucaparib",118% (inactive)
same,viability,"[12]; at 0.0195 µM, OCI-P5x cells, with rucaparib 20 µM, 100% = cells with rucaparib alone",110% (inactive)
same,viability,"[12]; at 0.0195 µM, OCI-P5x cells, without rucaparib",97.7% (active)
same,viability,"[12]; at 0.0781 µM, OCI-C5x cells, with rucaparib 10 µM, 100% = cells with rucaparib alone",115% (inactive)
same,viability,"[12]; at 0.0781 µM, OCI-C5x cells, without rucaparib",113% (inactive)
same,viability,"[12]; at 0.0781 µM, OCI-P5x cells, with rucaparib 20 µM, 100% = cells with rucaparib alone",114% (inactive)
same,viability,"[12]; at 0.0781 µM, OCI-P5x cells, without rucaparib",97.7% (active)
same,viability,"[12]; at 0.313 µM, OCI-C5x cells, with rucaparib 10 µM, 100% = cells with rucaparib alone",96.9% (active)
same,viability,"[12]; at 0.313 µM, OCI-C5x cells, without rucaparib",105% (inactive)
same,viability,"[12]; at 0.313 µM, OCI-P5x cells, with rucaparib 20 µM, 100% = cells with rucaparib alone",120% (inactive)
same,viability,"[12]; at 0.313 µM, OCI-P5x cells, without rucaparib",96.4% (active)
same,viability,"[12]; at 1.25 µM, OCI-C5x cells, with rucaparib 10 µM, 100% = cells with rucaparib alone",77.5% (active)
same,viability,"[12]; at 1.25 µM, OCI-C5x cells, without rucaparib",96.1% (active)
same,viability,"[12]; at 1.25 µM, OCI-P5x cells, with rucaparib 20 µM, 100% = cells with rucaparib alone",29.9% (active)
same,viability,"[12]; at 1.25 µM, OCI-P5x cells, without rucaparib",97.7% (active)
same,viability,"[12]; at 5 µM, OCI-C5x cells, with rucaparib 10 µM, 100% = cells with rucaparib alone",9.96% (active)
same,viability,"[12]; at 5 µM, OCI-C5x cells, without rucaparib",8.93% (active)
same,viability,"[12]; at 5 µM, OCI-P5x cells, with rucaparib 20 µM, 100% = cells with rucaparib alone",17.1% (active)
same,viability,"[12]; at 5 µM, OCI-P5x cells, without rucaparib",4.51% (active)
Cc1cc(SCc2sc(-c3ccc(C(F)(F)F)cc3)nc2C)ccc1OCC(=O)O,outcome,[1],inactive
same,outcome,[2],inactive
same,outcome,[3],inactive
same,outcome,[4],inactive
same,outcome,[5],inactive
same,outcome,[6],inactive
same,outcome,[7],inactive
same,outcome,[8],inactive
Cc1nc(NC(=O)N2CCC[C@H]2C(N)=O)sc1-c1csc(C(C)(C)C)n1,AC50,[1],11.8 µM (active)
same,AC50,[2],4.69 µM (active)
same,AC50,[3],2.96 µM (active)
same,AC50,[4],7.42 µM (active)
same,AC50,[5],4.68 µM (active)
same,AC50,[6],9.35 µM (active)
C=CC(=O)Nc1ccc2ncnc(Nc3ccc(OCc4cccc(F)c4)c(Cl)c3)c2c1,AC50,[1],5.25 µM (active)
same,AC50,[2],23.5 µM (active)
same,AC50,[3],1.32 µM (active)
same,AC50,[4],11.8 µM (active)
same,AC50,[5],6.61 µM (active)
same,AC50,[6],4.69 µM (active)
same,AC50,[7],8.33 µM (active)
same,IC50,[8],14.8 µM (active)
same,fold change,[9]; [14],0.764 (inactive)
same,fold change,[9]; [15],2.08
same,cell count,[9]; [16],4290
same,cell count,[9]; [17],5610
same,z-score,[11]; [18],-0.263 (inactive)
same,z-score,[11]; [19],0.764
CSc1cccc(Nc2ncc3cc(-c4c(Cl)cccc4Cl)c(=O)n(C)c3n2)c1,AC50,[1],1.48 µM (active)
same,outcome,[13],inactive
same,AC50,[5],1.05 µM (active)
same,AC50,[7],1.18 µM (active)
CC(/C=C1\SC(=S)N(CC(=O)O)C1=O)=C\c1ccccc1,outcome,[1],inactive
same,outcome,[2],inactive
same,outcome,[3],inactive
same,outcome,[4],inactive
same,outcome,[5],inactive
same,outcome,[6],inactive
same,outcome,[7],inactive

# Source: PubChem BioAssay
